In PubChem BioAssay (NCATS):
Results filed as inconclusive are left out. Calls of active or inactive are those of the source. Unless noted, calls follow the shape of the dose curve; as a rule, active = well fitted curve in the direction sought with a large enough effect; inconclusive = small, poorly fitted or top-dose-only effect, or another doubt; inactive = no such curve, though single readings can be large; an effect the other way counts as inactive or inconclusive.

Columns and labels:
[1] = qHTS assay for small molecule agonists of retinoid X receptor alpha signaling (AID 588544; calls by dose curve;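 as to activation: 0% = DMSO basal wells and 100% = reference agonist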); details: HEK293T RXRa-UAS-bla, beta-lactamase reporter, 18 h; 530 nm emission
[2] = molecular target: Retinoic acid receptor RXR-alpha (Homo sapiens) (UniProt P19793); assay: as above; details: HEK293T RXRa-UAS-bla, beta-lactamase reporter, 18 h; series mostly up to 76.7 µM
Retinoic acid receptor RXR-alpha (Homo sapiens), sequence (P19793 whole entry, looked up): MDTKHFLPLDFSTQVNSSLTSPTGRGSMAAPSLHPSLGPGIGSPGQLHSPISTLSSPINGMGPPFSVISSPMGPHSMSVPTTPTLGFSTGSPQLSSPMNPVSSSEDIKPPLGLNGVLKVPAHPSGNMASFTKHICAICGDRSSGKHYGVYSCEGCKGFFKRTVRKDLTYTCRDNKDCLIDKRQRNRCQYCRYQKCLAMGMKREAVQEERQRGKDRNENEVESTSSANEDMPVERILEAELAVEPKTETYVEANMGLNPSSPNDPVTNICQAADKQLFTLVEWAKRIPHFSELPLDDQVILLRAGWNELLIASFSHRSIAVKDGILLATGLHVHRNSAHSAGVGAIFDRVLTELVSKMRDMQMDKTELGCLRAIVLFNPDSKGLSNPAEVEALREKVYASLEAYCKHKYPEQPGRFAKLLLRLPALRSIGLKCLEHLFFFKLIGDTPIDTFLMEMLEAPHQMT

[3] = qHTS assay for small molecule antagonists of retinoid X receptor alpha signaling (AID 588546; active = well fitted inhibition curve with a large enough effect in the signal ratio, with a control signal flat, not every such curve was filed as active; the % refers to the signal ratio;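 also: cells stimulated with 9-cis-retinoic acid as agonist; % is scaled to controls: 0 for no effect and ±100 for the full control effect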); details: HEK293T RXRa-UAS-bla, beta-lactamase ratio, antagonist mode; measured here: W530 green channel, cytotoxicity proxy
Outline: (§1)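 Beta-lactamase reporter inhibition, read as CCF4 fluorescence ratio (ex 405, em 460/530 nm) after 2 h at RT. HEK293T UAS-bla cells, 2500/well, were stimulated with 9-cis-RA at 500 or 100 nM final alongside test compound for 18 h at 37 C.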

[4] = molecular target: Retinoic acid receptor RXR-alpha (Homo sapiens) (UniProt P19793); assay: as above; details: HEK293T RXRa-UAS-bla, beta-lactamase ratio, antagonist mode
Outline: as §1

[5] = molecular target: Thyroid hormone receptor beta (Homo sapiens) (UniProt P10828); assay: qHTS assay for small molecule antagonists of thyroid hormone receptor beta signaling (AID 588547; active = well fitted inhibition curve with a large enough effect in the signal ratio, with a control signal flat, not every such curve was filed as active; the % refers to the signal ratio;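 also: cells stimulated with 0.4 nM T3 agonist during compound exposure; % is scaled to controls: 0 for no effect and ±100 for the full control effect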); details: TR-UAS-bla HEK293, beta-lactamase ratio, antagonist mode, 18 h
Thyroid hormone receptor beta (Homo sapiens), sequence (P10828 whole entry, looked up): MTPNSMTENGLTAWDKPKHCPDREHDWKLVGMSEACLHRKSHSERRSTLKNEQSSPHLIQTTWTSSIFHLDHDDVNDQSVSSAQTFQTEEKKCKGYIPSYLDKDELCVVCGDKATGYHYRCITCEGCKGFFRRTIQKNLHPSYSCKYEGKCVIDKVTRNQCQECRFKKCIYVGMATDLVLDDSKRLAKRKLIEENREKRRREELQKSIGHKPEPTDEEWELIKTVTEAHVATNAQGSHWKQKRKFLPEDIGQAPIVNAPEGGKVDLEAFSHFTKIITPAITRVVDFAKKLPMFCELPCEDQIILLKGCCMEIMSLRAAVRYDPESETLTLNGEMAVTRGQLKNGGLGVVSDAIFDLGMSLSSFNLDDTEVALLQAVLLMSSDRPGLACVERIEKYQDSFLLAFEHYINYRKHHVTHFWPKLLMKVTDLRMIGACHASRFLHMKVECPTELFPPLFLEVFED
Outline: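 TR-UAS-bla GripTite HEK293 cells in 2% charcoal/dextran FBS medium; compounds 0.59 nM to 92 uM with T3 at 0.4nM final, 18 h at 37 C. Beta-lactamase read by CCF4 fluorescence (460/530 nm); Hill fits gave IC50 and efficacy.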

[6] = molecular target: Voltage-gated inwardly rectifying potassium channel KCNH2 (Homo sapiens) (UniProt Q12809); assay: qHTS Assay for Small Molecule Inhibitors of the Human hERG Channel Activity (AID 588834); details: U2OS BacMam hERG, FluxOR thallium flux fluorescence; series mostly up to 92.2 µM;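 also: top concentration of the series differs between compounds; % is scaled to controls: 0 for no effect and ±100 for the full control effect; lower thallium flux fluorescence means stronger hERG block; nearly all actives have a fitted effect of over 50% in size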
Voltage-gated inwardly rectifying potassium channel KCNH2 (Homo sapiens), sequence (Q12809 whole entry, looked up): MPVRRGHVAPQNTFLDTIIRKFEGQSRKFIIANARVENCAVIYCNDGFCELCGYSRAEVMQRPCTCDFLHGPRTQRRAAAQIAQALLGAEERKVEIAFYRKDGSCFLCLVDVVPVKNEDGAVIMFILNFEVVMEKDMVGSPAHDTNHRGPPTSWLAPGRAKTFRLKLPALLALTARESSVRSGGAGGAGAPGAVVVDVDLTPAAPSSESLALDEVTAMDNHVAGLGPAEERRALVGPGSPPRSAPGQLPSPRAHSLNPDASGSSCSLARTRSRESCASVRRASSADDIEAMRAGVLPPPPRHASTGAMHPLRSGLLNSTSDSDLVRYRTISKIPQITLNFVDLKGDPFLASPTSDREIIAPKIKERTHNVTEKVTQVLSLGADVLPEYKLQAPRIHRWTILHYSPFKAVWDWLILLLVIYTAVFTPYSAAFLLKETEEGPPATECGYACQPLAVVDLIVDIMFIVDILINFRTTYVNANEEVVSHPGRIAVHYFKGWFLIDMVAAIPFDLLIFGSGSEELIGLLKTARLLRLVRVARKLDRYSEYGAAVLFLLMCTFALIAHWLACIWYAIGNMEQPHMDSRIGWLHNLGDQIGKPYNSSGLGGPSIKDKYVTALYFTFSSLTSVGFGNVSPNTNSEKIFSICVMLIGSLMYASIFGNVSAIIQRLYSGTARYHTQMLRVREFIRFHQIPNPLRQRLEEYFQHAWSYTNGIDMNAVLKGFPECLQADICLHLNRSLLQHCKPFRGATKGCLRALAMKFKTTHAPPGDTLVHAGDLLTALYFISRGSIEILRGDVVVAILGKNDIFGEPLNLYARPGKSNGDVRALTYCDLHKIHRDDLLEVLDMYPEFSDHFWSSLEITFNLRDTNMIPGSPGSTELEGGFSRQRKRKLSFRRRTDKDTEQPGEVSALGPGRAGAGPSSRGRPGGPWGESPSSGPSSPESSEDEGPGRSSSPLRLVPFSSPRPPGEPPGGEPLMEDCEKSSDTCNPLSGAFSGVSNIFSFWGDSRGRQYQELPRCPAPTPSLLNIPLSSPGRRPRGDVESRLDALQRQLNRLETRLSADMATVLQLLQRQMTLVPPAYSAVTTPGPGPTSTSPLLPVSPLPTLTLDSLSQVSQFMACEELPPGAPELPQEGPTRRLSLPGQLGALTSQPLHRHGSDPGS
Outline: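 hERG-BacMam U2OS, 2000 cells/well; 0.7X FluxOR loading 1 hr RT dark; cpd ~10 min 37 °C; stim buffer; FDSS fluorescence 2 min @ 1 s; AC50 Hill fit.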

[7] = qHTS assay for small molecule agonists of the antioxidant response element (ARE) signaling pathway (AID 651741; active = well fitted activation curve with a large enough effect in the signal ratio; the % refers to the signal ratio; also: % of control where 0% means no effect); details: HepG2 ARE-bla reporter, beta-lactamase FRET ratio, 16 h; series mostly up to 96 µM
Outline: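 HepG2 ARE-bla cells plated at 2,000 cells/well and incubated 5 h at 37 C/5% CO2 received 23 nL compound in DMSO. After 16 h at 37 C, LiveBLAzer B/G FRET substrate was applied for 2 h at room temperature and fluorescence read.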

[8] = qHTS assay for small molecule activators of the p53 signaling pathway (AID 651743; active = well fitted activation curve with a large enough effect in the signal ratio, not every such curve was filed as active; the % refers to the signal ratio; also: % of control where 0% means no effect); details: HCT-116 p53RE-bla, beta-lactamase FRET ratio, 16 h; stronger effect = higher value
Outline: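 HCT-116 p53RE-bla, 4,000 cells/well; 5 h settle; cpd/DMSO 16 h, 37 C; LiveBLAzer B/G 2 h RT; fluorescence intensity.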

[9] = qHTS assay for small molecule activators of the nuclear factor-kappa B (NF-kB) signaling pathway (AID 651749; active = well fitted activation curve with a large enough effect in the signal ratio; the % refers to the signal ratio; also: % of control where 0% means no effect); details: NF-kB-bla ME-180 cells, beta-lactamase FRET ratio, 16 h; stronger effect = higher value
Outline: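 Incubation lasted 16 hr at 37C in 5% CO2 after 23 nL compound addition to ME-180 NF-kB-bla cells. Activation appears as beta-lactamase-mediated FRET loss.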

[10] = qHTS assay for small molecule disruptors of the mitochondrial membrane potential - 1 hr assay (AID 651754; calls by dose curve; also: % is scaled to controls: 0 for no effect and ±100 for the full control effect; nearly all actives have a fitted effect of over 35% in size); details: series mostly up to 92.2 µM
Outline: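 Steps: seed HepG2 cells and let attach overnight; pin-transfer compound or vehicle; incubate 1 hr at 37C; add Mito-MPS dye for 30 min; read two-channel fluorescence for monomer and aggregate forms.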

[11] = qHTS assay for small molecule disruptors of the mitochondrial membrane potential - 5 hr assay (AID 651755; calls by dose curve; also: % is scaled to controls: 0 for no effect and ±100 for the full control effect; nearly all actives have a fitted effect of over 40% in size); details: JC-1-type ratio dye; series mostly up to 92.2 µM
Outline: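 HepG2 cells (2,000/well), attached overnight, exposed to compound 5 hr at 37C, then Mito-MPS dye 30 min. Fluorescence read for monomers (490/535 nm) and aggregates (540/590 nm).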

[12] = molecular target: Tumor necrosis factor (Homo sapiens) (UniProt P01375); assay: qHTS assay to identify small molecules that stimulate Tumor Necrosis Factor-alpha (TNF-alpha) secretion (AID 651757; active = well fitted curve in the direction sought with a large enough effect in the signal ratio; the % refers to the signal ratio; also: 0% is about no effect); details: Human cells, HTRF 665/615 ratio; series mostly up to 92.2 µM
Tumor necrosis factor (Homo sapiens), sequence (P01375 whole entry, looked up): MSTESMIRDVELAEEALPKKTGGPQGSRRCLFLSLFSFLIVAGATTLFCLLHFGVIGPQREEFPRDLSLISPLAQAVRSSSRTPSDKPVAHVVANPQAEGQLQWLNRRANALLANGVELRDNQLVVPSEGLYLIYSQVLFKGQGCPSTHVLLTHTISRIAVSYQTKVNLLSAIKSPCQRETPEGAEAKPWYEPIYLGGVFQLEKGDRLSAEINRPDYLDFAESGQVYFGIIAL
Outline: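 Secreted TNF-alpha from compound-treated THP-1 cells (17 hrs, 37 C) was quantified with a homogeneous time-resolved fluorescence antibody assay.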

[13] = qHTS assay to identify small molecules that stimulate interleukin-8 (IL-8) secretion (AID 651758; active = well fitted activation curve with a large enough effect in the signal ratio; the % refers to the signal ratio; also: 0% is about no effect); details: HTRF ratio (665/615); series mostly up to 92.2 µM
Outline: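 THP-1 cells (2000/well) exposed to compound 16 h at 37 C; secreted IL-8 then detected by HTRF with cryptate- and XL665-labelled anti-IL-8 antibody pair after 1-3 h at room temperature.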

[14] = qHTS assay for environmental chemicals that activate the Aryl hydrocarbon Receptor (AhR) signaling pathway (AID 651777); details: 1A2-DRE human hepatoma cells, luciferase, 24 h; activation: stronger effect = higher value; also: % of control where 0% means no effect; nearly all actives have a fitted effect of over 15% in size
Outline: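 Following a 24 hr incubation with test chemicals at 37 C and 5% CO2, 1A2-DRE human hepatoma cells received One-Glo reagent; after 30 min at room temperature, luciferase output reflected CYP1A2 induction via AhR.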

[15] = molecular target: Peroxisome proliferator-activated receptor alpha (Homo sapiens) (UniProt Q07869); assay: qHTS assay for small molecule agonists of the peroxisome proliferator-activated receptor alpha (PPARalpha) signaling pathway (AID 651778); details: PathHunter PPARalpha complementation, chemiluminescence, 6 h; stronger effect = higher value; also: % of control where 0% means no effect
Peroxisome proliferator-activated receptor alpha (Homo sapiens), sequence (Q07869 whole entry, looked up, the tested form may be a part): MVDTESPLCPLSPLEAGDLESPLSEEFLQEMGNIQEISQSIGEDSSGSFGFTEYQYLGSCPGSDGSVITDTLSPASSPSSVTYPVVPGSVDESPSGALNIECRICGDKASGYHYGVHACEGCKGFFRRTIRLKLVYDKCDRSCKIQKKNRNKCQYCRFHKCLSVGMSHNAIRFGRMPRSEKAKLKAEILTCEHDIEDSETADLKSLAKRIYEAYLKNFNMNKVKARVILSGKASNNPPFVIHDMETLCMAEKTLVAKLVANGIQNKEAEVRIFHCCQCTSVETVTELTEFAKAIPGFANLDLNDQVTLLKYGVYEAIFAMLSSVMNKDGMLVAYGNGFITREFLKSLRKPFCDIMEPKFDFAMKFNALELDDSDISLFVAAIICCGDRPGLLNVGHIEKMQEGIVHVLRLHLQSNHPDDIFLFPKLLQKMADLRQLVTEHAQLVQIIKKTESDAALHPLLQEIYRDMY
Outline: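 Enzyme-fragment complementation assay in which ligand-bound PPARalpha translocates and forms an active enzyme that generates chemiluminescence. Cells were plated overnight, exposed to compound for 6 hr at 37 C, and then given detection reagent for 60 min at room temperature.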

[16] = molecular target: Nuclear receptor ROR-gamma (Homo sapiens) (UniProt P51449); assay: qHTS assay for small molecule antagonists of the retinoid-related orphan receptor gamma (ROR-gamma) signaling pathway (AID 651802); details: ROR-gamma antagonist cell reporter assay; series mostly up to 92.2 µM;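 also: CHO cells with doxycycline-induced ROR-gamma expression; % is scaled to controls: 0 for no effect and ±100 for the full control effect; nearly all actives have a fitted effect of over 60% in size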
Nuclear receptor ROR-gamma (Homo sapiens), sequence (P51449 whole entry, looked up): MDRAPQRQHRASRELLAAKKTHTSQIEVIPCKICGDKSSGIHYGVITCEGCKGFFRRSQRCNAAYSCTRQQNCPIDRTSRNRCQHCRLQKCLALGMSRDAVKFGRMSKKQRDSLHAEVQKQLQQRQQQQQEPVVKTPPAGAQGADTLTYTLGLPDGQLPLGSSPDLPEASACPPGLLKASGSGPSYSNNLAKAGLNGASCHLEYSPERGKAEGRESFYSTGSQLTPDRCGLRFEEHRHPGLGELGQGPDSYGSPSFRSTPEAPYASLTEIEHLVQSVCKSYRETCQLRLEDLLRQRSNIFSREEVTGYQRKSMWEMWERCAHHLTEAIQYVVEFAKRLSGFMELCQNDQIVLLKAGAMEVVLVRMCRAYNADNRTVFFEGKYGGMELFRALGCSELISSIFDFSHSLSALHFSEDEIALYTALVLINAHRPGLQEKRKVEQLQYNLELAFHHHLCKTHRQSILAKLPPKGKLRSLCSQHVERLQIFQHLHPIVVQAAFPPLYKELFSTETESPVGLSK
Outline: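 Antagonism is scored as a fall in luminescence from a RORE-luciferase reporter in CHO cells expressing ROR under a TET-inducible promoter, measured 16hr after doxycycline induction in the presence of compound.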

[17] = qHTS assay for small molecule agonists of the antioxidant response element (ARE) signaling pathway measured by Nrf2-dependant transcriptional activity (AID 720636; active = well fitted curve in the direction sought with a large enough effect in the repeat runs; an effect the other way counts as inactive or inconclusive;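 also: HepG2 cells with an ARE-driven luciferase reporter; % of control where 0% means no effect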); details: ARE-luc HepG2, Nrf2 luciferase reporter, 16 h; series mostly up to 92.4 µM
Outline: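 ONE-Glo luminescence, read 30 min after reagent addition at room temperature, reflected ARE reporter activity in HepG2 cells that had been incubated with compound for 16 hr at 37 C in 1% dialyzed FBS.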

[18] = qHTS assay for small molecule antagonists of the retinoid-related orphan receptor gamma (ROR-gamma) signaling pathway - cell viability counter screen (AID 720652; active = well fitted curve in the direction sought with a large enough effect in the repeat runs; an effect the other way counts as inactive or inconclusive;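 also: CHO reporter cells with doxycycline-induced ROR-gamma expression; compound exposure lasted 16 hr before ATP read; % is scaled to controls: 0 for no effect and ±100 for the full control effect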); details: RORgamma reporter cell line viability counter screen; series mostly up to 92.2 µM
Outline: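 Cytotoxicity is quantified via intracellular ATP (CellTiter-Glo luminescence) in doxycycline-induced CHO ROR response element-luciferase reporter cells treated with compound for 16 hr at 37 C, 5% CO2.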

[19] = molecular target: Thyroid hormone receptor beta (Homo sapiens) (UniProt P10828); assay: qHTS assay for small molecule agonists of thyroid hormone receptor beta signaling (AID 588545; calls by dose curve); details: TR-UAS-bla GripTite HEK 293, beta-lactamase ratio, agonist mode, 18 h, percent of T3 response, DMSO as zero; series mostly up to 76.7 µM
Outline: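 HEK 293 TR-UAS-bla; agonist mode; 18 hrs, 37 C; CCF4, ex 405/em 460 and 530 nm; norm. T3 10 nM = 100%, DMSO = 0%; Hill fit → EC50, efficacy.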

[20] = qHTS assay for small molecule agonists of the antioxidant response element (ARE) signaling pathway measured by Nrf2-dependant transcriptional activity - cell viability counter screen (AID 720653; active = well fitted curve in the direction sought with a large enough effect in the repeat runs; an effect the other way counts as inactive or inconclusive; also: % is scaled to controls: 0 for no effect and ±100 for the full control effect); details: ARE-bla HepG2 viability, CellTiter-Glo ATP luminescence, 16 h; stronger effect = lower value
Outline: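 ARE-bla HepG2 cells treated with compounds for 16 h at 37C; this counter screen measures viability as intracellular ATP by CellTiter-Glo luminescence after 30 min at room temperature.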

CCCCCCCCC
inactive: outcome [2] | max response [4] 0.715% | activity change % (negative = inhibition) [5] 13.2% | Potency [6] | Potency [7] | activation [8] -1.85% | activation [9] 0.37% | Potency [10] | Potency [11] | Potency [12] | Potency [13] | activation [14] 0.0249% | max response [15] -0.317% | Potency [16] | outcome [17] | Potency [18]
-5.14%: max response [1]
-11.2%: max response [3]

C=C(C)C1CC=C(C)C(OC(C)=O)C1 (configuration not stated)
inactive: outcome [2] | outcome [19] | max response [4] 1.02% | Potency [6] | activation [8] 1.6% | Potency [10] | Potency [11] | Potency [12] | Potency [13] | activation [14] 0.261% | max response [15] -3.58% | Potency [16] | outcome [17] | Potency [18] | max response [20] 1.71%
-3.57%: max response [1]
-6.8%: max response [3]

COC(=O)c1ccccc1
inactive: outcome [2] | max response [4] 4.4% | activity change % (negative = inhibition) [5] -7.56% | Potency [6] | activation [8] 7.4% | activation [9] 1.41% | Potency [10] | Potency [11] | Potency [12] | activation [14] -0.388% | max response [15] -4.31% | Potency [16] | outcome [17] | Potency [18] | max response [20] 3.39%
0.622%: max response [1]
-5.14%: max response [3]

O=CNc1ccccc1
inactive: outcome [2] | outcome [19] | max response [4] 1.7% | Potency [6] | Potency [10] | Potency [11] | Potency [12] | activation [14] -0.556% | max response [15] -2.49% | Potency [16] | outcome [17] | Potency [18] | max response [20] -3.88%
-8.25%: max response [1]
2.83%: max response [3]

O=C1NC(=O)c2cc([N+](=O)[O-])ccc21
3.03%: max response [1]
inactive: outcome [2] | max response [4] 7.59% | activity change % (negative = inhibition) [5] 2.64% | Potency [6] | Potency [7] | activation [8] -2.78% | activation [9] 0.0192% | Potency [11] | Potency [12] | max response [15] -3.3% | Potency [16] | outcome [17] | Potency [18]
4.85%: max response [3]

Cc1ccc2ccccc2c1[N+](=O)[O-]
-7.86%: max response [1]
inactive: outcome [2] | max response [4] 2.75% | activity change % (negative = inhibition) [5] -6.91% | Potency [6] | activation [8] 0.53% | activation [9] 0.793% | Potency [10] | Potency [11] | Potency [12] | Potency [13] | activation [14] 1.24% | max response [15] 5.72% | Potency [16] | outcome [17] | max response [20] 14.1%
0.642%: max response [3]

O=[N+]([O-])c1ccc2nc[nH]c2c1
-26.8%: max response [1]
inactive: outcome [2] | outcome [19] | activity change % (negative = inhibition) [5] 5.36% | Potency [6] | Potency [7] | activation [9] 0.954% | Potency [13] | max response [15] -4.28% | Potency [16] | outcome [17] | Potency [18] | max response [20] -5.47%
